From PubChem
Sampled rows, rich in hits. Any-hit rate of the full collection: about 1.7%.
GLP1R cytotox = cytotoxic in the GLP-1 receptor inverse agonist counter-screen; Potency, µM (series often up to 38.3 µM), usual class: inhibitors; actives 0.13% (n = 410,000); HEK293 cAMP-luciferase reporter cells, luminescence, 24 h;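 also: loss of luciferase light is scored as toxicity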
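Luminescence readout: signal drop marks cytotoxicity. Plated cells grew 12 h at 37 °C, 5% CO2, received 23 nL compound for 24 h, then got luciferase reagent, read after 12 min at RT.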
GLP1R inv ag = inverse agonists of human GLP-1 receptor; HEK293 GLP-1R CRE-luciferase, luminescence, 24 h; GLP-1R form is constitutively active; P43220; AID 624417; Potency, µM (series often up to 38.3 µM), most hits filed as inhibitors; actives 1.6% (n = 410,000); also: nearly all actives have a fitted effect of over 55% in size
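GLP-1R inverse agonism mode: basal reporter luminescence in engineered HEK293 cells measured after one day of compound exposure at 37 deg C, with a 12 min room-temperature detection step.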
PTHR1 agonist = PTHR1 (human) receptor agonism; actives 0.075% (n = 410,000); AID 743266; HEK293 GP2 PTHR1 cells, GloSensor cAMP luminescence, 1 h; Q03431; Potency, µM (doses to about 115 µM), actives largely listed as activators; also: nearly all actives have a fitted effect of over 55% in size
Target sequence (Q03431 whole entry, looked up): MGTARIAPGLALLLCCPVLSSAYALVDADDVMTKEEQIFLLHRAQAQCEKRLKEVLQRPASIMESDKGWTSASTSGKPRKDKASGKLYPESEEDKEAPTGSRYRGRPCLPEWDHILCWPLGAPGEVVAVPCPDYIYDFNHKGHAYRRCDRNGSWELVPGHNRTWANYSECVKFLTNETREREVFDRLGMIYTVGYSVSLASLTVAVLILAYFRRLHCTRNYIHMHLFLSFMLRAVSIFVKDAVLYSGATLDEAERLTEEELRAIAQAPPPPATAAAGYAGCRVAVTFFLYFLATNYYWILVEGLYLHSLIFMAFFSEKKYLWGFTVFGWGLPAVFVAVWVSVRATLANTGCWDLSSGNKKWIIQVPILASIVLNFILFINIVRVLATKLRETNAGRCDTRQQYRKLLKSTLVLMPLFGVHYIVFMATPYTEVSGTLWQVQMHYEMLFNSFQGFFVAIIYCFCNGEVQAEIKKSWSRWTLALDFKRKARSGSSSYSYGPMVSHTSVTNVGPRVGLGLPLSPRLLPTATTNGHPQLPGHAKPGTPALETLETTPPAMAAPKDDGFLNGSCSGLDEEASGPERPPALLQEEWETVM
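HEK-293-derived GP2 cells expressing PTHR1 and a GloSensor cAMP reporter, 3,000/well, plated overnight, given luciferin plus IBMX (each 0.5 mM as added) for 1 h at 37 °C, then compound for 1 h at 37 °C. Luminescence was read after 15 min at room temperature.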
GLP1R ag = GLP-1 receptor (human) agonism | P43220 | HEK293 GLP-1R CRE-luciferase, luminescence, 4-6 h; cells express a hypersensitive GLP-1R form | Potency, µM (titrated, usually from 45.6 µM), actives largely listed as activators | actives 0.007% (n = 380,000)
Hits are given with their value; 0 = inactive; ? = inconclusive; - = no result shown. Calls follow the shape of the dose curve; as a rule, active = well fitted curve in the direction sought with a large enough effect; inconclusive = small, poorly fitted or top-dose-only effect, or another doubt; inactive = no such curve, though single readings can be large; an effect the other way counts as inactive or inconclusive.

SMILES	GLP1R cytotox	GLP1R inv ag	PTHR1 agonist	GLP1R ag
O=S1(=O)C[C@@H](N2CCN(c3ccccn3)CC2)[C@H](COCc2ccccc2)N1	0	0	0	0
O=S(=O)(c1ccc(-c2csc(=Nc3ccc(OC(F)(F)Cl)cc3)n2CCCO)cc1)N1CCCC1	0	10µM	0	-
CC(C)(CO)Cc1cc(C(C)(C)C)c(O)c(C(C)(C)C)c1	0	7.1µM	0	?
CC(NCc1cccc(OCc2ccccc2)c1)C(O)c1ccccc1 (configuration not stated)	?	8.9µM	0	0
COc1ccccc1NC(=S)NCCSc1ccc(Cl)cc1	0	0	0	0
O=C1c2ccccc2C2(c3ccccc3)NCCCN12 (configuration not stated)	0	0	0	0
O=[N+]([O-])c1cccc(C=NN=C2c3ccccc3-c3ccccc32)c1	0	0	0	0
CCc1ccc(OCC(=O)N(Cc2ccco2)Cc2ccccc2Cl)cc1	0	10µM	0	-
O=C(CCl)Nc1ccc(N=Nc2ccccc2)cc1	?	?	0	0
CC(C)C[C@@H](NC(=O)[C@H](Cc1ccccc1)NC(=O)c1cnccn1)B(O)O	-	-	-	0
Cc1cc(C)c(-c2csc(NC(=O)c3cc([N+](=O)[O-])ccc3N3CCOCC3)n2)c(C)c1	0	8.91µM	0	0
O=C(O)c1ccc(C[n+]2c(-c3ccccc3)csc2Nc2ccccc2)cc1	0	0	0	0
O=C(NCCc1cn2ccccc2n1)c1cc(COc2ccc3ncccc3c2)on1	0	12.6µM	0	0
COc1ccccc1C(=O)Nc1ccc2c(c1)nc(CCNC(C)=O)n2C	0	0	0	0
Cc1onc(-c2ccccc2)c1C(=O)OCC(=O)Nc1ccc(Cl)cc1	0	11.2µM	0	0
S=C(NCCN1CCOCC1)N/N=C/c1cccs1	0	3.16µM	0	0
CC1CCN(c2ccc(-c3cccc(NC(=O)c4ccco4)c3)nn2)CC1	0	11.2µM	0	0
O=C(CCC(=O)N1CCN(c2ccc(F)cc2)CC1)c1ccc(Cl)cc1	0	?	0	0
Cc1ccc(CSc2nc3ccccc3cc2C=O)cc1	?	4µM	0	0
COc1cccc(NC(=O)Nc2ccncc2)c1	0	0	0	0
CC1CCN(c2nc3ccc(C(=O)NCc4ccccc4Cl)cc3s2)CC1	0	0	0	-
O=C(c1ccc(Cl)c(Cl)c1)N1CCC(=O)N(C(COCc2cccc(Cl)c2)Cc2ccccc2)CC1 (configuration not stated)	0	3.98µM	0	0
CN1CCC(N(C)C(=O)c2sc3cc(F)ccc3c2Cl)CC1	0	7.08µM	0	0
O=C(NCCCN1CCOCC1)/C(=C/c1ccc(-c2cccc([N+](=O)[O-])c2)o1)NC(=O)c1ccccc1	0	0	0	0
CCOc1ccc(C(=O)NCCC(=O)NCCCC(=O)O)cc1	0	0	0	0
SMILES	GLP1R cytotox	GLP1R inv ag	PTHR1 agonist	GLP1R ag
CC(CSC(=O)c1ccccc1)C(=O)N1CC(Sc2ccccc2)CC1C(=O)O (configuration not stated)	-	-	-	0
CCCCn1cnc2c(SCc3ccccc3Cl)nc(N)nc21	0	10µM	0	0
COc1ccc(NC(=O)CSc2ccc3nnc(-c4ccccn4)n3n2)c(OC)c1	0	0	0	0
COc1ccc(NC(=O)CCS(=O)(=O)c2ccccc2Cl)cc1S(=O)(=O)Nc1ccc(Cl)cc1	0	6.31µM	0	0
Fc1ccccc1NC(=S)N/N=C/c1ccccc1Br	5.6µM	?	0	0
COC(=O)c1ccc(N2C(=O)CC(SCC(=O)Nc3ccc(OC)cc3)C2=O)cc1 (configuration not stated)	0	0	0	0
CC1CN(C(=O)CCC(=O)NCc2cccs2)c2cc(Cl)ccc2O1 (configuration not stated)	0	?	0	-
O=C(CCCN1C(=O)/C(=C/c2ccccc2Cl)SC1=S)N1CCCC1	?	10µM	0	0
C[C@H](O)[C@@H]1CN2CCc3c([nH]c4ccc(-c5ccc6c(c5)OCO6)cc34)[C@@H]2C[C@@H]1N(C)C(=O)Nc1ccc(F)cc1	?	3.98µM	0	0
Cc1cnc(NC(=O)CC2OC(=O)c3ccccc32)s1 (configuration not stated)	0	0	0	0
CN(C)c1ccc(C(=O)Nc2nc3c(s2)CCCC3)cc1	0	11µM	0	0
CCCCOc1ccccc1Cn1c(=O)oc2ccccc21	0	5.6µM	0	0
O=C(NCC(O)c1ccc([N+](=O)[O-])cc1)C(c1ccccc1)c1ccccc1 (configuration not stated)	0	?	0	0
CN(C)C(=O)CSc1cccc2cccnc12	2.51µM	2.82µM	0	0
